Data on 24 targets can be found in the supplement of paper PMC10849652.

The full data set covers some 8,800 targets. This sample favours those with a hit. About 0.5% of all pairs of compound and target were hits. Values without a mark were called inactive.

Experiment in all cases: log2 fold change, soluble protein after heating vs DMSO (PISA); higher = thermal stabilisation; K562 lysate, 10 uM; active = over 0.2 and 3.5 SD of the protein, either way, in both replicates (recomputed)
Compound in test [1]: C1=CC=C(C=C1)[C@H](COC2=CC3=C(C=C2)NC(=O)N3)NC(=O)C4=CC=CN(C4=O)CC5=CC(=C(C=C5)F)F
A digest of the protocol: (§1)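 K562 pellets were dounce-homogenised in PBS pH 7.4 containing 1 mM MgCl2, and the crude extract, at 1 mg/mL protein, was exposed to 10 μM compound for 30 min. Aliquots were heated for 3 min across 48°C-58°C, pooled, brought to 0.5% NP-40 at 4°C and spun at 21,000xg for 90 min, with the supernatant taken as soluble protein. TMTpro 16plex LC-MS/MS with equalised channel sums quantified that protein. Values are log-two fold changes in thermal stability relative to solvent controls, taken from duplicates.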

Compound in test [2]: CC1=C(SC2=C1C(=N[C@H](C3=NN=C(N32)C)CC(=O)N)C4=CC=C(C=C4)Cl)C
The method in brief: as §1

Compound in test [3]: CC1=C2C(=CC=C1)N=C(N(C2=O)C3=CC=CC=C3C)CN4C=NC5=C(N=CN=C54)N
A digest of the protocol:
as §1

Compound in test [4]: Cc1sc2c(c1C)C(c1ccc(Cl)cc1)=N[C@@H](CC(=O)OC(C)(C)C)c1nnc(C)n1-2
The method in brief: as §1

Compound in test [5]: c1ccc([C@@H]2C[C@H]2NC2CCNCC2)cc1
The method in brief: as §1

Chain of UniProt Q96GS6 (Q96GS6 whole entry, looked up): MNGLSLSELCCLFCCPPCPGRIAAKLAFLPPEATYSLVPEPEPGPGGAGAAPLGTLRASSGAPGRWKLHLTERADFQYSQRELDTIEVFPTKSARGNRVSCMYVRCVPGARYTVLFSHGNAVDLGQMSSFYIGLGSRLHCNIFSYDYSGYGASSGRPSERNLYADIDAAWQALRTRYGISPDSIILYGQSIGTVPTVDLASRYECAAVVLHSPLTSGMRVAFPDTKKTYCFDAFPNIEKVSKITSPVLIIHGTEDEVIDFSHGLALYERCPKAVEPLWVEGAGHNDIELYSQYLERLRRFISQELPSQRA
Chain of UniProt Q9UNA0 (Q9UNA0 whole entry, looked up): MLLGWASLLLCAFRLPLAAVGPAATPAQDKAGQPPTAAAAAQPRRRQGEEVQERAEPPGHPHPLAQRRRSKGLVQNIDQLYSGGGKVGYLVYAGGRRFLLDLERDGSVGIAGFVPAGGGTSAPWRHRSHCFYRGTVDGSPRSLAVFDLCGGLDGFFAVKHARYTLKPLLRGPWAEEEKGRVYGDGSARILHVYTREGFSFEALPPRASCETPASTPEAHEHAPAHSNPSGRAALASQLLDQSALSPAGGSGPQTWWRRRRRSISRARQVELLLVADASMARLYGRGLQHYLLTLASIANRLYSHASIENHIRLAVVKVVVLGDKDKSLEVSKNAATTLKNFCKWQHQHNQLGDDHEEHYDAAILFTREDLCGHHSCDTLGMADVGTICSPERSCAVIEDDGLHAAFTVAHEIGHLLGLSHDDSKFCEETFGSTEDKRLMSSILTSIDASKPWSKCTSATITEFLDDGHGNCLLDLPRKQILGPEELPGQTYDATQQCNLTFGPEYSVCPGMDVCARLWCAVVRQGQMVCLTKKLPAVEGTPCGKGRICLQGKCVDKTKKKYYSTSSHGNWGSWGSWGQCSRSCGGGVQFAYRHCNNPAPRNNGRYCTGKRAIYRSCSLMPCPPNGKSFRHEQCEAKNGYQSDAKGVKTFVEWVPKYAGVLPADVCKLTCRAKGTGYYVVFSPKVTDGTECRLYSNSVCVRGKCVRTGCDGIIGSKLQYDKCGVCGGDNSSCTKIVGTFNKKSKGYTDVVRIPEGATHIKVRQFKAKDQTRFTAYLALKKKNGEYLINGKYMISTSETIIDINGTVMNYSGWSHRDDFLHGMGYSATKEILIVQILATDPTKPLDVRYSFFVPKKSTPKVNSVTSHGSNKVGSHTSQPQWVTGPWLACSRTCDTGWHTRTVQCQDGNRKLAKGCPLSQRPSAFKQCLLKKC
Chain of UniProt P27216 (P27216 whole entry, looked up): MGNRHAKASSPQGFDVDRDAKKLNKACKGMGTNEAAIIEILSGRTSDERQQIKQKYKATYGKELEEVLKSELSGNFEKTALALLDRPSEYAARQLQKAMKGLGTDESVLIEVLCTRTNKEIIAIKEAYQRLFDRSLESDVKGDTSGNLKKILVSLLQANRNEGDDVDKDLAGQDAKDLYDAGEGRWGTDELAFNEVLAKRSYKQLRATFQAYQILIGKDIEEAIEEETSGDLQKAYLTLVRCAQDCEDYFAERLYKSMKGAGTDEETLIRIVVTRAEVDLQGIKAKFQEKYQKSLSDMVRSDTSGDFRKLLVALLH
Chain of UniProt Q6NXE6 (Q6NXE6 whole entry, looked up): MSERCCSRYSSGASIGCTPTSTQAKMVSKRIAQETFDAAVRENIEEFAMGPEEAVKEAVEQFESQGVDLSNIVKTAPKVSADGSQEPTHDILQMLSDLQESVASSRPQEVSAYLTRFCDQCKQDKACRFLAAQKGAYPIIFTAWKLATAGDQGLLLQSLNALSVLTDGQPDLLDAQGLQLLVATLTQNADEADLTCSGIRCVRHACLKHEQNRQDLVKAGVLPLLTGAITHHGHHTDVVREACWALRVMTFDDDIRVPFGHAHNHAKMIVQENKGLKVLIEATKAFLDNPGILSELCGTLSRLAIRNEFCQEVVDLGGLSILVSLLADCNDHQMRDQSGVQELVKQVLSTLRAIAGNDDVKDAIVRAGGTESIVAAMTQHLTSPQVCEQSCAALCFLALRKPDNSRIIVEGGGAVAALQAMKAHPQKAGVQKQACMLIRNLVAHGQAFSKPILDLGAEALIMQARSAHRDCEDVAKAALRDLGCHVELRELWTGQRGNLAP
Chain of UniProt O14727 (O14727 whole entry, looked up): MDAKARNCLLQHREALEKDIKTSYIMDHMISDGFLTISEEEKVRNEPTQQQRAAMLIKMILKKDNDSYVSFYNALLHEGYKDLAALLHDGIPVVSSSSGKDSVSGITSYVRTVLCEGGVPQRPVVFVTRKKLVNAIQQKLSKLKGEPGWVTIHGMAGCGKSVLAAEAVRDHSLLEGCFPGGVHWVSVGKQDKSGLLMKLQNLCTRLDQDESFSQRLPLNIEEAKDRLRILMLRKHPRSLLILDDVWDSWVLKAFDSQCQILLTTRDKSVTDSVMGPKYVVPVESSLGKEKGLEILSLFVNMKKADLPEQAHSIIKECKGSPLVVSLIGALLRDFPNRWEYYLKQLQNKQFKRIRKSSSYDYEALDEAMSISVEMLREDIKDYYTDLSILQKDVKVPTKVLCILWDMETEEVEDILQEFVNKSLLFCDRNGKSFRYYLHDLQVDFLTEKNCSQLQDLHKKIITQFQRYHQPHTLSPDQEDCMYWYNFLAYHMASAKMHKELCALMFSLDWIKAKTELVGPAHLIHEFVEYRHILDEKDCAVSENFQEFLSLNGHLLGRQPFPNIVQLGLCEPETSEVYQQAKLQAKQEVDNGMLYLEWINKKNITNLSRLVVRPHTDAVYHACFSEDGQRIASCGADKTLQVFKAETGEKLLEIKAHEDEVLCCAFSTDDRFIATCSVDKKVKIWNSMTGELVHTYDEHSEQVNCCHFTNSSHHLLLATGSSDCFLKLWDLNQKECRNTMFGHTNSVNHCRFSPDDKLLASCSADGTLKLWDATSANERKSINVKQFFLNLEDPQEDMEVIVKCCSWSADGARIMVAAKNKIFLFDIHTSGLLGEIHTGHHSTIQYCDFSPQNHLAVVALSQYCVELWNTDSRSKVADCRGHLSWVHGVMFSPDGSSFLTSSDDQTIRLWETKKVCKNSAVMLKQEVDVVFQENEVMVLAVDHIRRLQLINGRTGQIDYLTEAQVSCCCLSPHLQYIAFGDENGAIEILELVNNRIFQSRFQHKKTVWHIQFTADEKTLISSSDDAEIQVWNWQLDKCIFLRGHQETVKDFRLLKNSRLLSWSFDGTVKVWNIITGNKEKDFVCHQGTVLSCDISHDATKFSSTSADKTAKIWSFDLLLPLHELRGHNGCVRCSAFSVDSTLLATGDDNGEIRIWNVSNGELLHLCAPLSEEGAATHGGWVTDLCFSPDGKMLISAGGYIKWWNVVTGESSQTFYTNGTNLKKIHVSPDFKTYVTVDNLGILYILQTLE
Chain of UniProt P52895 (P52895 whole entry, looked up): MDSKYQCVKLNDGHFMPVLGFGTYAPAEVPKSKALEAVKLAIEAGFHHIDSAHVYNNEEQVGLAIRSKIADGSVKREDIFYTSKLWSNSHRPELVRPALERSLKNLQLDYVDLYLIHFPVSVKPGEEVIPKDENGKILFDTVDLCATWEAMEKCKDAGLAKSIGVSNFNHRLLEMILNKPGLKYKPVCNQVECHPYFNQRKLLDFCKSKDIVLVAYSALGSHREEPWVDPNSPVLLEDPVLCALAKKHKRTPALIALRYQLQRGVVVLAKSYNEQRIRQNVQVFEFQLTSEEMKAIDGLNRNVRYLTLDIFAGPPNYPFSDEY
Chain of UniProt O95870 (O95870 whole entry, looked up): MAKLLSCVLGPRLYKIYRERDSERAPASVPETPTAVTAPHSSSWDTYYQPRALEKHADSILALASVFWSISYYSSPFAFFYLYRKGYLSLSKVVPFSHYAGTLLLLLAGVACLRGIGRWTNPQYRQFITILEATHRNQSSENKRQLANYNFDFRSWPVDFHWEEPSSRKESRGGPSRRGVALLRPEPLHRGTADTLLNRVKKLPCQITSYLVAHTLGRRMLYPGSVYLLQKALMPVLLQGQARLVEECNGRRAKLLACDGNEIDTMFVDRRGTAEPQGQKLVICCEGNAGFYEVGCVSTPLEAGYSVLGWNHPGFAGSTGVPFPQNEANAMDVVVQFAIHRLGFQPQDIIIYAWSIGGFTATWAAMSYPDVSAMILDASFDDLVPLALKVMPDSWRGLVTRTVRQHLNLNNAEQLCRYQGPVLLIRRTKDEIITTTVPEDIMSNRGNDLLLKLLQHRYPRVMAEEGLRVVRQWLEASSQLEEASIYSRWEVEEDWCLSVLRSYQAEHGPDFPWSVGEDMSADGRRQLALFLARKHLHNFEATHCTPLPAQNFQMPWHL
Chain of UniProt P27144 (P27144 whole entry, looked up): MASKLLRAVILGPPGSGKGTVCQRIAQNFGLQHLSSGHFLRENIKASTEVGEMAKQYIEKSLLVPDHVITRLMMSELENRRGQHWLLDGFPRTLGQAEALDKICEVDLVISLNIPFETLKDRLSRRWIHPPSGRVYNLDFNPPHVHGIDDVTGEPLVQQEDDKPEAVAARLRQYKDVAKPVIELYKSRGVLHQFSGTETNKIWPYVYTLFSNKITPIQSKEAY
Chain of UniProt Q6NXT1 (Q6NXT1 whole entry, looked up): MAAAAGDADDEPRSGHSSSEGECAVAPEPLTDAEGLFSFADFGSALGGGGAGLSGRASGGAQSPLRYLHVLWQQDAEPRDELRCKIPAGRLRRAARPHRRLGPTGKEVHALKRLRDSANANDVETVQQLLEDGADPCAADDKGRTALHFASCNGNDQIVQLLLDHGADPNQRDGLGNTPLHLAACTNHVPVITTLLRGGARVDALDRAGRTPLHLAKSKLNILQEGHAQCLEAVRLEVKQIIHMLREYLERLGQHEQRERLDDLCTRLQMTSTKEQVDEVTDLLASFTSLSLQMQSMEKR
Chain of UniProt P00568 (P00568 whole entry, looked up): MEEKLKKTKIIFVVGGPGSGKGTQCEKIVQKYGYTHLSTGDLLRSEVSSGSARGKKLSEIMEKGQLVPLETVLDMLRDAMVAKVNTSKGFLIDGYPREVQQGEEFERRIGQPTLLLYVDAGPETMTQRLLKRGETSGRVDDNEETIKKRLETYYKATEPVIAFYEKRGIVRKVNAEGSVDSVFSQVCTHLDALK

In the case of APAF1 (UniProt O14727), the log2 fold change in test [1] was -0.013; in test [2], 0.004; in test [3], 0.022; in test [4], 0.012; in test [5], 0.02.
The like results for ANXA13 isoform 2 (UniProt P27216) were, in that order, 0.058, -0.041, -0.048, 0.17 and 0.011.
The like results for AKAP11 (UniProt Q9UKA4) were, in that order, 0.025, -0.008, 0.059, -0.041 and -0.012.
The like results for AIFM2 (UniProt Q9BRQ8) were, in that order, 0.668 (active), 0.008, 0.039, -0.007 and -0.1.
Consider AGTPBP1 (UniProt Q9UPW5), for which the log2 fold change in test [1] is 0.131; in test [2] it was -0.13; in test [3], 0.051; in test [4], -0.042; in test [5] it was 0.03.
The like results for AK4 (UniProt P27144) were, in that order, 0.025, -0.038, 0.059, 0.024 and 0.026.
As for ADAMTS5 (UniProt Q9UNA0), the log2 fold change in test [1] was 0.032; in test [2] it was 0.115; in test [3] it was 0; in test [4] it was -0.136; in test [5], -0.481 (active).
The like results for ABHD17A isoform 2 (UniProt Q96GS6) were, in that order, -0.053, -0.02, 0.011, -0.025 and -0.069.
The like results for ABCC5 (UniProt O15440) were, in that order, 0.087, -0.052, -0.108, -0.099 and 0.115.
Turning to ACSL4 (UniProt O60488), the log2 fold change in test [1] was -0.058; in test [2] it was 0.046; in test [3], 0.032; in test [4] it was -0.106; in test [5], 0.038.
The like results for AK1 (UniProt P00568) were, in that order, -0.032, 0.024, -0.009, 0.012 and 0.2.
The like results for ANXA1 (UniProt P04083) were, in that order, -0.011, 0.005, -0.01, -0.019 and -0.005.
The like results for ARMC6 (UniProt Q6NXE6) were, in that order, -0.046, -0.012, -0.017, 0.003 and 0.043.
Turning to ANKRD10 (UniProt Q9NXR5), the log2 fold change in test [1] is -0.131; in test [2], -0.027; in test [3], 0.025; in test [4], 0.06; in test [5], -0.019.
The like results for ANXA2 isoform 2 (UniProt P07355) were, in that order, 0, -0.005, -0.019, 0.024 and 0.02.
The like results for ANKRD54 (UniProt Q6NXT1) were, in that order, 0.011, -0.04, 0.038, -0.042 and -0.024.
The like results for ABCF2 isoform 2 (UniProt Q9UG63) were, in that order, -0.022, -0.011, 0.04, -0.019 and 0.055.
ARHGAP25 isoform 4 (UniProt P42331): the log2 fold change was 0.013 in test [1]; 0.016 in test [2]; 0.012 in test [3]; -0.046 in test [4]; 0.035 in test [5].
The like results for ADD1 isoform 4 (UniProt P35611) were, in that order, 0.22, 0.088, 0.12, -0.099 and -0.571.
The like results for AKR1C2 (UniProt P52895) were, in that order, -0.012, 0.047, 0.047, -0.184 and -0.107.
The like results for AKAP8L (UniProt Q9ULX6) were, in that order, 0.011, -0.005, -0.001, 0.018 and -0.02.
Regarding ABHD16A (UniProt O95870), the log2 fold change in test [1] was -0.011; in test [2] it was 0.008; in test [3], 0.07; in test [4], 0.059; in test [5], 0.028.
Take ADD1 isoform 3 (UniProt P35611): the log2 fold change in test [1] was 0.03; in test [2], 0.016; in test [3], -0.01; in test [4], -0.021; in test [5], 0.015.
The like results for ALDH1L2 (UniProt Q3SY69) were, in that order, 0.015, 0.041, 0.052, -0.009 and -0.023.
